Only some compounds are listed: those with a hit (about 19% of all), similar ones and a draw of the others.
IL-1B inflam inh – blocks inflammasome-driven IL-1 beta release. THP-1 LPS/ATP IL-1B secretion, AlphaLISA, 16 h; hits give low values. activity change, % at 57.5 µM. actives 4.7% (n = 360,000); in the data active = activity change below about -50%; inconclusive = mostly about -30% to -49%
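Secreted IL-1B measured by AlphaLISA bead assay after 16 h compound exposure of THP-1 cells; compounds (final up to 57.5 uM) added 1 h before LPS (250 ng/mL) and ATP (1.25 mM) stimulation; lower signal means less secretion.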
TDP1 cell CPT – growth inhibition of DT40 Tdp1-/-;hTDP1 cells with camptothecin (screen for TDP1 inhibitors) | AID 686979 | Potency, µM (top dose mostly 46.2 µM), without a hit: at the top dose activity change, negative = growth inhibition, most hits filed as inhibitors | chicken DT40 Tdp1-/-;hTDP1 cells + 20 nM CPT, ATP luminescence, 48 h | actives 12% (n = 420,000); also: potency is read from the fitted curve at half-maximal effect; nearly all actives have a fitted effect of over 55% in size
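Chicken DT40 Tdp1-/- cells complemented with human TDP1, 400 cells/well, exposed to compounds plus 20 nM camptothecin for at least 48 h at 37 C; viability read as ATP content by CellTiter-Glo luminescence.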
HT1080 IDH1KD tx – toxicity to HT-1080 IDH1 knockdown cells (counter line); Potency, µM (doses to about 46.1 µM), inactives show at the top dose activity, negative = toxicity, usual class: cytotoxic; HT-1080 IDH1 knockdown viability, ATP luminescence, 48 h; AID 686971; actives 2% (n = 360,000);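 also: potency is read from the fitted curve at half-maximal effect; 0% = DMSO wells and -100% = cell-free medium wells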
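HT-1080-IDH1KD cells (IDH1 knocked down), 750/well in RPMI with 5% FBS, treated with compound 48 h at 37 degrees C. Viability by CellTiter-Glo luminescence, normalised to DMSO and no-cell wells; concentration-response curves classed.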
HT1080NT lethal – kills 2HG-producing HT-1080-NT fibrosarcoma cells; HT-1080-NT fibrosarcoma viability, CellTiter-Glo ATP luminescence, 48 h; Potency, µM (series often up to 46.1 µM), without a hit: top-dose activity, negative = less viability, usual class: cytotoxic; actives 1.6% (n = 360,000); AID 686970;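 also: NT is the 2HG producing partner of a matched IDH1 knockdown line; potency is read from the fitted curve at half-maximal effect; 0% = DMSO-treated cells and -100% = media-only wells without cells; nearly all actives have a fitted effect of over 55% in size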
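Toxicity toward the 2HG-producing NT line was scored as %Activity, normalised to DMSO and no-cell wells, from CellTiter-Glo luminescence after 48 hours' treatment.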
ELG1 DNA repair – blocks ELG1-dependent DNA repair in HEK293T cells; HEK293T ELG1-luciferase reporter, luminescence, 16 h; DNA damage induced by 5-fluorouridine; Potency, µM (titrated, usually from 46.1 µM), for inactives: at the top dose activity change, negative = inhibition, hits mostly inhibitors; actives 2.3% (n = 330,000); AID 504467; also: potency is read from the fitted curve at half-maximal effect; nearly all actives have a fitted effect of over 55% in size
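Cells (2,000 per well) received 5-fluorouridine plus test compound or DMSO and were incubated 16 hr at 37 °C, 5% CO2. Luciferase activity was read by luminescence 30 min after ONE-Glo addition; signal suppression marked inhibition of damage-induced ELG1 function.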
TDP1 cell noCPT – qHTS for Inhibitors of human tyrosyl-DNA phosphodiesterase 1 (TDP1): qHTS in cells in absence of CPT; DT40 Tdp1-/- hTDP1 cells, no CPT, ATP luminescence, 48 h; Potency, µM (top dose mostly 46.2 µM), without a hit: top-dose activity change, negative = growth inhibition, usual class: inhibitors; actives 15% (n = 420,000); AID 686978, 2013; also: potency is read from the fitted curve at half-maximal effect; nearly all actives have a fitted effect of over 55% in size
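Camptothecin absent (DMSO only). Human TDP1-complemented DT40 knockout cells, 400 cells/well, 37 °C for minimum 48 hr; ATP measured via CellTiter-Glo, 30 min dark incubation, luminescence.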
Active calls of the source: *; ? = inconclusive; / = no result shown. Unless noted, calls follow the shape of the dose curve; as a rule, active = well fitted curve in the direction sought with a large enough effect; inconclusive = small, poorly fitted or top-dose-only effect, or another doubt; inactive = no such curve, though single readings can be large; an effect the other way counts as inactive or inconclusive. Unless noted, % is scaled to controls: 0 for no effect and ±100 for the full control effect.

SMILES	IL-1B inflam inh	TDP1 cell CPT	HT1080 IDH1KD tx	HT1080NT lethal	ELG1 DNA repair	TDP1 cell noCPT
CCOc1ccc(S(=O)(=O)N(C)c2ccc(OCC(=O)N3c4ccc(C)cc4C4CN(C)CCC43)cc2)cc1 (configuration not stated)	-50.4*	?	?	/	-10.7%	?
NC(=NCc1ccc(Cl)cc1)SCCCc1cnc[nH]1	/	21.1µM*	/	/	/	?
N#CN	/	11.5%	/	/	/	14.4%
COC(=O)c1ccccc1C(=O)OC	/	0.5%	/	/	/	-5.4%
COc1ccc(OC)c(N2C(=O)CC(=O)NC2=O)c1	-8.0	4.1%	0.0%	-1.6%	8.7%	4.6%
CCOc1cc(-c2ccc(N)c(OCC)c2)ccc1N	-2.1	11.6µM*	-15.4%	-18.4%	0.0%	?
COc1cc(OC)c2c(c1)OC(c1ccc(OC)c(OC)c1)C(O)C2 (configuration not stated)	/	-28.8%	/	/	/	-25.6%
O=[N+]([O-])c1ccc(Cl)c([N+](=O)[O-])c1	-110.1*	3.66µM*	18.4µM*	5.17µM*	?	4.61µM*
CN1C(=O)NC(=O)/C(=C\C=C\c2ccccc2[N+](=O)[O-])C1=O	-98.0*	?	11.6µM*	?	?	5.8µM*
COc1ccc(CNC(=O)Cn2c(SCC(=O)Nc3ccc(C)c(C)c3)nc3ccccc32)cc1	/	?	/	/	/	4.61µM*
CC(C)C[C@H]1CN([C@@H](CC(C)C)CN2CCCC2CN2C(=S)NC[C@@H]2Cc2ccc(O)cc2)C(=S)N1CC1CCCCCC1 (some centres not stated)	?	18.4µM*	6.3%	4.8%	/	18.4µM*
Cc1cccc(-n2nc(C)c3c2NC(=O)CSC3c2ccccc2Cl)c1 (configuration not stated)	/	?	/	/	/	20.6µM*
CC(C)(C)C(=O)N1Cc2cc(-c3ccccc3)ccc2-n2nncc2C1	6.0	16.4µM*	0.9%	-4.2%	/	?
COC(C(=O)C(O)C(C)O)C1Cc2cc3cc(OC4CC(OC5CC(O)C(O)C(C)O5)C(O)C(C)O4)c(C)c(O)c3c(O)c2C(=O)C1OC1CC(OC2CC(OC3CC(C)(O)C(O)C(C)O3)C(O)C(C)O2)C(O)C(C)O1 (configuration not stated)	/	0.159µM*	/	/	/	0.0282µM*
COc1ccc(NC(=O)c2ccco2)cc1NC(=O)COc1cc(C)cc(C)c1	/	8.2µM*	/	/	/	5.8µM*
CS(=O)(=O)c1ccc(C(=O)N2CCC(C(=O)O)(c3ccccc3)CC2)cc1	13.3	-0.2%	-0.8%	7.2%	-1.1%	-2.1%
COc1ccc(-c2ccc3c(c2)CN(C(=O)NC2CCCCC2)Cc2cnnn2-3)cc1	-52.8*	?	?	?	/	?
COc1ccc(C)cc1NC(=O)CN1CCN(CC(=O)Nc2ccccc2F)CC1	-22.8	23.1µM*	-5.5%	0.2%	?	14.6µM*
CNCC[C@H](Oc1cccc2ccccc12)c1cccs1	?	16.4µM*	?	?	/	23.1µM*
Cc1cc(OC(C)C(=O)NCC2CCC(C(=O)O)CC2)c2c3c(c(=O)oc2c1)CCC3 (configuration not stated)	14.7	-13.9%	10.4%	0.1%	?	20.9%
COc1c(C)cc(C(=O)C2CCCN(Cc3cnc(C)s3)C2)cc1C (configuration not stated)	0.0	?	-6.9%	-4.2%	?	25.9µM*
C#CCOc1ccc(OC)cc1C(c1c(C)[nH][nH]c1=O)c1c(C)[nH][nH]c1=O	-9.9	14.9%	-1.3%	5.8%	-8.9%	?
COc1ccc(C2SCC(=O)Nc3c2c(C)nn3-c2ccccc2)cc1OC (configuration not stated)	-2.2	-18.4%	0.5%	0.0%	1.8%	1.5%
COc1cc([C@@H]2c3cc4c(c(O)c3C[C@H]3COC(=O)[C@@H]32)OCO4)cc(OC)c1OC	/	0.159µM*	/	/	/	0.126µM*
CC(O)CN1CCN(CC(=O)[O-])CCN(CC(=O)[O-])CCN(CC(=O)[O-])CC1.[Gd+3] (configuration not stated)	/	-26.4%	/	/	/	-0.9%
SMILES	IL-1B inflam inh	TDP1 cell CPT	HT1080 IDH1KD tx	HT1080NT lethal	ELG1 DNA repair	TDP1 cell noCPT
O=C(CN1CCCC1)Nc1ccc(NC(=O)Nc2ccccc2)cc1	-20.9	6.6%	1.3%	4.3%	?	10.3%
COc1cc(C(=O)O)cc(OC)c1OC	11.6	-2.0%	9.0%	4.1%	/	-4.7%
O=C1NC(=O)C(=Cc2c(Cl)cccc2Cl)C(=O)N1	-58.4*	11.6µM*	-0.1%	-9.3%	/	13µM*
CC(=O)N(C)C1=Nc2ccc(Cl)cc2C(c2ccccc2)=[N+]([O-])C1	-24.4	0.0%	0.8%	11.6%	/	?
CSCCC(c1nnnn1C1CCCCC1)N1CCC2(CC1)C(=O)NCN2c1ccccc1 (configuration not stated)	5.4	?	14.4%	28.0%	/	?
c1ccc(CNC2CCCCCCC2)cc1 (tested in a mixture with another compound)	-73.7*	-26.9%	-7.4%	-7.1%	/	?

Source: PubChem BioAssay (National Center for Advancing Translational Sciences (NCATS))
